Test results taken from the supplement of paper PMC10849652.
About 7,900 targets were measured; listed, in parts, are those with a hit and a random draw of the rest. About 0.6% of all pairs of compound and target were hits. Unmarked numbers belong to inactive results.

Legend:
Assay in all cases: log2 fold change, soluble protein after heating vs DMSO (PISA); higher = thermal stabilisation; K562 cells, 10 uM, 30 min; active = over 0.2 and 3.5 SD of the protein, either way, in both replicates (recomputed)
[1] = compound: CC(C)(C)Cn1c(N)nc2ccc(-c3[nH]c(C(C)(C)C)nc3-c3ccc(F)cc3)nc21 [ralimetinib]
How it was run: (§1)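 K562 cells at 2×10^6 cells/mL were given 10 μM compound for 30 min. Aliquots then went through 3 min of heating across 48°C-58°C, were pooled, and were extracted in PBS with 0.5% NP-40 at 4°C, and the supernatant after 21,000xg for 90 min was quantified by TMTpro 16plex LC-MS/MS with channel sums equalised. Thermal stability relative to control samples, from duplicates, is given as log2 fold change.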

[2] = compound: CC(C)C[C@@H](C=O)NC(=O)[C@H](CC(C)C)NC(=O)[C@H](CC(C)C)NC(=O)OCc1ccccc1
How it was run: as §1

[3] = compound: CC1=C(C=C(C=C1)NC(=O)C2=CC(=CC=C2)N(C)C)NC(=O)C3=CC=C(C=C3)O
How it was run: as §1

[4] = compound: CC1=CC=C(C=C1)SC2=C3C=C(SC3=CN=C2)C(=O)N
How it was run: as §1

[5] = compound: CCCS(=O)(=O)Nc1ccc(F)c(C(=O)c2c[nH]c3ncc(Cl)cc23)c1F
How it was run: as §1

[6] = compound: C1COCCN1CCN2C3=CC=CC=C3N=C2NC(=O)C4=CC(=CC=C4)[N+](=O)[O-] [IRAK-1-4 Inhibitor I]
How it was run: as §1

[7] = compound: CC(C)C1=C2N=C(C=C(N2N=C1)NCC3=CC=CC=C3)NCCCCCCN
How it was run: as §1

[8] = compound: CC(C)N(C[C@H]1O[C@@H](n2cnc3c(N)ncnc32)[C@H](O)[C@@H]1O)[C@H]1C[C@@H](CCc2nc3cc(C(C)(C)C)ccc3[nH]2)C1 [pinometostat]
How it was run: as §1

[9] = compound: CC1=C(C=C(C=C1)NC(=O)C2=CC(=CC=C2)C(C)(C)C#N)NC3=CC4=C(C=C3)N=CN(C4=O)C
How it was run: as §1

[10] = compound: CC1=NC(=CC=C1)C2=C(N=C(N2)C(C)(C)C)C3=CC4=NC=CN=C4C=C3
How it was run: as §1

[11] = compound: CCCc1cc(C)[nH]c(=O)c1CNC(=O)c1cc(-c2ccnc(N3CCN(C)CC3)c2)cc2c1cnn2C(C)C
How it was run: as §1

[12] = compound: CCN(CC)Cc1ccc2cc(COC(=O)Nc3ccc(C(=O)NO)cc3)ccc2c1 [givinostat]
How it was run: as §1

[13] = compound: CC(C)(O)CC(=O)NCCn1ccc2ncnc(Nc3ccc(Oc4cccc(C(F)(F)F)c4)c(Cl)c3)c21
How it was run: as §1

[14] = compound: CC1=C(C2=C(C=C1)C(=O)C3=CC=CC=C3N2CCCN)C
How it was run: as §1

[15] = compound: CCCCN(Cc1ccc(C(=O)NO)cc1)C(=O)Nc1ccccc1 [Nexturastat A]
How it was run: as §1

[16] = compound: CCCS(=O)(=O)Nc1ccc(F)c(C(=O)c2c[nH]c3ncc(-c4ccc(Cl)cc4)cc23)c1F [vemurafenib]
How it was run: as §1

[17] = compound: CC(=O)c1cnc2ccc(-c3cc(Cl)c(O)c(Cl)c3)nc2c1N[C@H]1CC[C@H](CN(C)C)CC1
How it was run: as §1

[18] = compound: C=CC(=O)N1CCC[C@@H](n2nc(-c3ccc(Oc4ccccc4)cc3)c3c(N)ncnc32)C1 [ibrutinib]
How it was run: as §1

[19] = compound: CC1=C(C(CC(=O)N1)C2=CC=C(C=C2)C(F)(F)F)C(=O)NC3=C(C=C4C(=C3)C=NN4)F
How it was run: as §1

[20] = compound: CCN(CCCOc1ccc2c(Nc3cc(CC(=O)Nc4cccc(F)c4)[nH]n3)ncnc2c1)CCOP(=O)(O)O [barasertib]
How it was run: as §1

UniProt P01344, sequence (P01344 whole entry, looked up): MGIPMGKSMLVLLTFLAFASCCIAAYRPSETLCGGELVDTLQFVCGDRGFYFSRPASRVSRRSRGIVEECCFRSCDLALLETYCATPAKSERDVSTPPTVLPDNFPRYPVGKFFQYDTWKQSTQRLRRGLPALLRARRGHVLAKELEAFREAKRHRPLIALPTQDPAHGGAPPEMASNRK
UniProt P02679, sequence (P02679 whole entry, looked up): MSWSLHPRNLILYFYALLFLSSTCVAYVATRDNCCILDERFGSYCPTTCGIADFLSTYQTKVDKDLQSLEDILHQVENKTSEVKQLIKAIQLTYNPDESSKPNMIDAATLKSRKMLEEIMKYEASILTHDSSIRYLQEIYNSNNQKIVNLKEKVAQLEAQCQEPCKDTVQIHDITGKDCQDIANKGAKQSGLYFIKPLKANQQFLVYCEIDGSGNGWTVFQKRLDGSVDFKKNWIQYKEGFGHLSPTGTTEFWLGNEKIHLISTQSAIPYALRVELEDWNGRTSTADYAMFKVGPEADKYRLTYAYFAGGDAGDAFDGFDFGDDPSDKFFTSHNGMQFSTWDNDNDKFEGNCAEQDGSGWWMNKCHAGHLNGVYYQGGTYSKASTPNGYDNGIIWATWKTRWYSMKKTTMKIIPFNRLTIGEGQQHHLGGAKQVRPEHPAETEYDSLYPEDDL
UniProt Q9Y324, sequence (Q9Y324 whole entry, looked up): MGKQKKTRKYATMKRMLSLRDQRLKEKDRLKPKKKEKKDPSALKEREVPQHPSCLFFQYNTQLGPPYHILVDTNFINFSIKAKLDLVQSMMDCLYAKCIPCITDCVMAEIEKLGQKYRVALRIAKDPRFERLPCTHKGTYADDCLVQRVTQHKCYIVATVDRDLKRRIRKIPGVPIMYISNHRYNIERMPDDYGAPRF
UniProt P15260, sequence (P15260 whole entry, looked up): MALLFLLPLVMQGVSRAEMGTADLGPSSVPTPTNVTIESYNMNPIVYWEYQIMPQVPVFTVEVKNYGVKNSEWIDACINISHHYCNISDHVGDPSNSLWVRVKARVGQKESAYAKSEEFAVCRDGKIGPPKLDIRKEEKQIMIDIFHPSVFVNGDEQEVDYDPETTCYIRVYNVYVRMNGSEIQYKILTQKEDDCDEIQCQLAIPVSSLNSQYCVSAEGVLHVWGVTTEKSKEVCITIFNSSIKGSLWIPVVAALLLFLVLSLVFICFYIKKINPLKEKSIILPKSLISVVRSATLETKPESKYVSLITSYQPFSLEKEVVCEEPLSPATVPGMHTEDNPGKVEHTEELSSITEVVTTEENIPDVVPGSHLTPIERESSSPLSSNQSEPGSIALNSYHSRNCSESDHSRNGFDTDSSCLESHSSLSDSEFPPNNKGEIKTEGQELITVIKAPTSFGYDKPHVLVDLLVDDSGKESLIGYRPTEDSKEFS
UniProt O14976, sequence (O14976 whole entry, looked up): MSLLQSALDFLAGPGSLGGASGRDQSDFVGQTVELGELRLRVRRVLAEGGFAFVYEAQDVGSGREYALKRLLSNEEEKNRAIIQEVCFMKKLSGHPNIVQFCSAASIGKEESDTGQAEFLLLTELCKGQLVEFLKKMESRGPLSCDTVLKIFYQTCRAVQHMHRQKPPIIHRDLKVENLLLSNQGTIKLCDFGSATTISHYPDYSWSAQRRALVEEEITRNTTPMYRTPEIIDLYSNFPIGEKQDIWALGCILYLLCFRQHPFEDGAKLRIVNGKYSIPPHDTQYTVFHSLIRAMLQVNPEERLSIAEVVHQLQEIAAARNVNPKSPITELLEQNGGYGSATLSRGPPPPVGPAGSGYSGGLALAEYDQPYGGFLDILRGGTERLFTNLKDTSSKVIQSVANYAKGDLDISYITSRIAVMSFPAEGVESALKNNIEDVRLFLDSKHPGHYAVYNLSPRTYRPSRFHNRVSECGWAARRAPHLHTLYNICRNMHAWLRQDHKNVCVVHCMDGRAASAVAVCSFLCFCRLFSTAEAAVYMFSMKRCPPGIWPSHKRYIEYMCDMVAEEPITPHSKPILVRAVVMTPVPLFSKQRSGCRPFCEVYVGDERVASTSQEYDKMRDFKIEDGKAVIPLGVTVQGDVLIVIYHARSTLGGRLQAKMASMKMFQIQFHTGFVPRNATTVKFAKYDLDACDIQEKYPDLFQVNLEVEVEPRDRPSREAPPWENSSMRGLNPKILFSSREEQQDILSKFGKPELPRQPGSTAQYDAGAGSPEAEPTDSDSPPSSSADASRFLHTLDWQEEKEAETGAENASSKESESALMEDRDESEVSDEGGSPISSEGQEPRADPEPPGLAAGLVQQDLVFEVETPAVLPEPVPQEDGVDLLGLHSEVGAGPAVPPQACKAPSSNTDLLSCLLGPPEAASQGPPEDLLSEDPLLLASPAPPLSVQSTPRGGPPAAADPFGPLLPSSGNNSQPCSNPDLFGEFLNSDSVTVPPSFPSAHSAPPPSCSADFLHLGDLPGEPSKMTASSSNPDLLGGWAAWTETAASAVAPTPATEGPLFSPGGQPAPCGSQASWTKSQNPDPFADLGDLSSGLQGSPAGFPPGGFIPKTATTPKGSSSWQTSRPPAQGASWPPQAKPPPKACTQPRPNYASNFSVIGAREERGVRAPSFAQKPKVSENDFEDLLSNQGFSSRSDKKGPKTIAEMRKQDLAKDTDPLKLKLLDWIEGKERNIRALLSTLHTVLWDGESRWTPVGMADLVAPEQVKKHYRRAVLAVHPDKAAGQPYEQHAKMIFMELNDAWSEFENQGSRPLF
UniProt Q9HCG7, sequence (Q9HCG7 whole entry, looked up): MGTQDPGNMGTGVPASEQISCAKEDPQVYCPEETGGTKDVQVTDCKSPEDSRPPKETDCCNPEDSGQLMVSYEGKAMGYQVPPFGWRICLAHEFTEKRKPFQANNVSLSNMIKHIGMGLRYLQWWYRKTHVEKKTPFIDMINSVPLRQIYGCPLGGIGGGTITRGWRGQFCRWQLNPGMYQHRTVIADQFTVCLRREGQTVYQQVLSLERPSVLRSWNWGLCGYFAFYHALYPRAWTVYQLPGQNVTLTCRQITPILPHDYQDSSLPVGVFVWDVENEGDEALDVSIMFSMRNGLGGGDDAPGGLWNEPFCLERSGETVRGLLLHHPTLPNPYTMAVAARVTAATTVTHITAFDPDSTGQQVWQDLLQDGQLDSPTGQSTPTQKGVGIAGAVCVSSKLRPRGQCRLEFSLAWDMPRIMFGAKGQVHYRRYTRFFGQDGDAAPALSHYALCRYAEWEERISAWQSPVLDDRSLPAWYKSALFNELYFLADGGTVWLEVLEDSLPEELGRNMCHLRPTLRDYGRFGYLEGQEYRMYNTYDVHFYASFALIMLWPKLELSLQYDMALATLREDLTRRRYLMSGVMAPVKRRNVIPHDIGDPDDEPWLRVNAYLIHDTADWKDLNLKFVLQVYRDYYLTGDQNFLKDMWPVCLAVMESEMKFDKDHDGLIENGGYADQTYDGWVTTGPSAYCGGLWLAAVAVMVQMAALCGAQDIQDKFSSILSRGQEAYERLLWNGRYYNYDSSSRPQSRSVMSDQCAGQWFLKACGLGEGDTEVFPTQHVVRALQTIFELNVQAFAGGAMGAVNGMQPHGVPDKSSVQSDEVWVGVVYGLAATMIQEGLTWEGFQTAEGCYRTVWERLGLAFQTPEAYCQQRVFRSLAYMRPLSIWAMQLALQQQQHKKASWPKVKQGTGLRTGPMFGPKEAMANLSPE
UniProt P21695, sequence (P21695 whole entry, looked up): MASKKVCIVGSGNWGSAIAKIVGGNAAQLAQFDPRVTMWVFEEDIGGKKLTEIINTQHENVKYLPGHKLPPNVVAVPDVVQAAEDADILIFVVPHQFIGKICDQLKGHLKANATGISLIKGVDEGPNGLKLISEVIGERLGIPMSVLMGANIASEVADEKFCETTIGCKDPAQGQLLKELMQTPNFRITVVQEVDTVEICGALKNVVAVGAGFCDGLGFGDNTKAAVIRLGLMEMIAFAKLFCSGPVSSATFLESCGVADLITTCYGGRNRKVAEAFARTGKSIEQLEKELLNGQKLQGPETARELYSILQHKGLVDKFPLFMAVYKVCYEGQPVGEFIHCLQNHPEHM
UniProt Q14956, sequence (Q14956 whole entry, looked up): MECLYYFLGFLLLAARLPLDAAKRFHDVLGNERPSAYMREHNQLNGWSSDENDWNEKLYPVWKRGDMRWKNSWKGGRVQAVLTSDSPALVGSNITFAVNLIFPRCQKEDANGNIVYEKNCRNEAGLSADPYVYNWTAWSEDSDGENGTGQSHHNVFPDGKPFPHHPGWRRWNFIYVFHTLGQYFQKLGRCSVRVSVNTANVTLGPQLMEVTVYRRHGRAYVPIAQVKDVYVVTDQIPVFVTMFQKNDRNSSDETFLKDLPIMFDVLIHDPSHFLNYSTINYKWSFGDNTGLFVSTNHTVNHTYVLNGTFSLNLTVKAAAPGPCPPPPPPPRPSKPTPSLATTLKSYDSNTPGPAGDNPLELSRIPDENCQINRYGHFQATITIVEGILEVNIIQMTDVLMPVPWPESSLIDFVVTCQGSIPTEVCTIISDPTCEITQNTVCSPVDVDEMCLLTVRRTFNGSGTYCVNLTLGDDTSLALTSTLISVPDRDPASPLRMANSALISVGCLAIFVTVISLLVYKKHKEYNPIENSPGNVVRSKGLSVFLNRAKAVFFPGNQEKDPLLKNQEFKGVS
UniProt Q9UK97, sequence (Q9UK97 whole entry, looked up): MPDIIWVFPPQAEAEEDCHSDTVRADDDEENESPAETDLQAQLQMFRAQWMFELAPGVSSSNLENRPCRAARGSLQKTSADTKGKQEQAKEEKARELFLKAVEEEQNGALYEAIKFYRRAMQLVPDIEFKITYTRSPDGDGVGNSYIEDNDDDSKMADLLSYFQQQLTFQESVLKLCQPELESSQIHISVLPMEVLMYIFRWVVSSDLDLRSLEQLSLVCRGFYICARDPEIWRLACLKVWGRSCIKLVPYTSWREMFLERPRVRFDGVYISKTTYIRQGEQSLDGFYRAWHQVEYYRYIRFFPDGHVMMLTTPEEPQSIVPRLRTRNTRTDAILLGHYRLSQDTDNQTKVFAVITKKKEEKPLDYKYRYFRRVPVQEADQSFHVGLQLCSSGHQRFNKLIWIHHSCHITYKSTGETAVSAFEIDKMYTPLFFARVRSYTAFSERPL

| Target | log2 fold change [1] | log2 fold change [2] | log2 fold change [3] | log2 fold change [4] | log2 fold change [5] | log2 fold change [6] | log2 fold change [7] | log2 fold change [8] | log2 fold change [9] | log2 fold change [10] | log2 fold change [11] | log2 fold change [12] | log2 fold change [13] | log2 fold change [14] | log2 fold change [15] | log2 fold change [16] | log2 fold change [17] | log2 fold change [18] | log2 fold change [19] | log2 fold change [20] |
| --- | --- | --- | --- | --- | --- | --- | --- | --- | --- | --- | --- | --- | --- | --- | --- | --- | --- | --- | --- | --- |
| FGG (UniProt P02679) | -0.048 | 0.231 | 0.067 | -0.093 | -0.214 |  |  |  |  |  |  |  |  |  |  |  |  |  |  |  |
| FMR1 (UniProt Q06787) | 0.036 | 0.056 | 0.036 | -0.066 | -0.094 | 0.091 | 0.149 | 0.153 | -0.023 | -0.163 | -0.068 | -0.203 |  |  |  |  |  |  |  |  |
| FCF1 (UniProt Q9Y324) | 0.223 | 0.074 | -0.011 | -0.114 | -0.167 | -0.083 |  | 0.334 | 0.017 | -0.187 | 0.324 |  | 0.032 | -1.04 (active) | 0.271 | -0.139 |  |  |  |  |
| GPNMB (UniProt Q14956) |  |  |  |  |  |  | 0.108 |  |  |  |  | 0.671 | 0 |  | 1.64 (active) |  |  |  |  |  |
| FOXO3 (UniProt O43524) | -0.083 | 0.234 | -0.039 | 0.037 | 0.017 | -0.046 | -0.091 | 0 | 0.247 | 0.119 | -0.159 | 0.012 | 0.086 | 0.081 | 0.024 | -0.023 | -0.427 |  |  |  |
| GPD1 (UniProt P21695) | -0.141 | -0.051 | -0.046 | 0.021 | -0.042 |  | 0.268 |  | 0.011 |  | -0.34 | 0.514 | 0.079 | 0.009 | 0.653 (active) | 0.02 | -0.066 | 0.059 | 0.096 | 0.062 |
| GOLGA6B (UniProt A6NDN3) |  |  |  |  |  | -0.034 | 0.165 | -0.137 | -0.035 | 0.033 | -0.113 | 0.002 | 0.025 |  | -0.099 | 0.882 (active) |  | 0.013 | -0.19 | 0.011 |
| HNRNPK isoform 3 (UniProt P61978) | 0.03 | 0.041 | 0.027 |  |  | -0.011 | 0.075 | -0.021 | -0.015 | 0.066 | -0.067 | 0.062 | 0.087 | 0.21 | 0.085 | -0.066 |  | -0.001 | -0.039 | -0.136 |
| GAK (UniProt O14976) | 1.13 | 0.084 | 0.038 | -0.337 | 0.114 | -0.222 | -0.81 | 0.344 | 0.214 | -0.14 | 0.17 | 0.64 | -0.015 | -0.187 | 0.452 | -0.06 | 1.15 |  | -0.213 |  |
| FBXO9 (UniProt Q9UK97) | 0.137 | 0.088 | 0.009 | 0.064 | 0.061 | -0.034 | -0.101 | 0.038 |  | -0.025 | 0.052 | 0.111 |  | 0.137 |  | 0 |  | -0.119 | -0.062 | 0.117 |
| IFNGR1 (UniProt P15260) | -0.017 | 0.14 | 0.048 | -0.056 | -0.181 |  | 0.199 |  | -0.246 |  | -0.174 | 0.281 | -0.067 | -0.093 | 0.743 (active) | -0.124 | -0.086 | 0.224 | 0.054 | 0.028 |
| HSPA8 (UniProt E9PN89) |  |  |  | -0.261 | -0.507 | -0.032 | 0.085 | -0.004 | -0.158 | -0.144 | -0.689 | 0.182 | 0.127 | 0.043 | -0.019 | -0.276 | -0.145 | -0.069 | 0.07 | 0.03 |
| GID4 (UniProt Q8IVV7) | -0.019 | 0.027 | 0.003 | -0.07 | -0.271 (active) |  | 0.028 |  | 0.028 |  | -0.035 | -0.03 | 0.016 | -0.071 | 0.058 | -0.181 | 0.025 | 0.035 | 0.023 | -0.1 |
| GBA2 (UniProt Q9HCG7) |  |  |  | -0.043 | -0.032 | -0.082 | 0.326 | 0.121 | -0.079 | 0 | -0.076 | -0.02 | 0.048 | -0.003 | 0.051 | 0 | -0.073 | -0.027 | 0.003 | 0.008 |
| IGF2 isoform 3 (UniProt P01344) |  |  |  |  |  | 0.066 | -0.104 | -0.107 |  | 0.136 |  | -0.148 |  |  |  | 0.073 |  |  |  |  |
| FAT1 (UniProt Q14517) | -0.448 (active) | 0.683 | -0.218 | -0.029 | -0.051 | 0.028 | 0.162 | -0.095 | -0.036 | 0.053 | -0.067 | 0.044 | 0.01 | 0.091 | 0.104 | -0.199 |  | 0.151 | 0.019 | 0.045 |
